Screening results as filed in PubChem.
Shown are actives, neighbours in structure and some others; about 7.7% of the full set was active somewhere.
Tb PYK inh: blocks Trypanosoma brucei pyruvate kinase | Q57TT1 | TbPYK enzyme, Kinase-Glo Plus ATP luminescence, 45 min | Potency, µM (titrated, usually from 76.8 µM), inactives show at the top dose activity, negative = inhibition, actives largely listed as inhibitors | hit rate 0.12% among 410,000; further: potency means the concentration at half of the fitted maximal effect; nearly all actives have a fitted effect of over 50% in size
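Luminescence from Kinase-Glo Plus, added after a 45-minute room-temperature reaction, served as the end-point read-out. The enzyme and substrate were preincubated with compound before ADP (130 uM final) initiated turnover. Concentration-effect curves came from normalized qHTS data.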
HCMV antiviral: blocks human cytomegalovirus replication. HFF cells, HCMV-luciferase reporter, 72 h; hits give low values. activity change, negative = inhibition, % at 57.5 µM. hit rate 4.5% among 410,000. AID 1259415; in the data active means activity change below about -60%; inconclusive means no clear call, values can overlap the other calls; inactive means above about -39%
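Human foreskin fibroblasts infected with luciferase-reporter HCMV at MOI 1 PFU/cell, compounds at two doses. Luciferase measured 72 h post infection; normalized to buffer-only basal and Salinomycin (10uM) controls.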
FMDV antiviral: foot and mouth disease virus antiviral activity. FMDV antiviral cell-based qHTS. Potency, µM (titrated, usually from 57.9 µM), for the others: top-dose activity change, negative = inhibition, actives largely listed as inhibitors. hit rate 1.2% among 410,000. AID 1159524; calls by dose curve; tested in HEK293T cells; further: read-out not given here; potency means the concentration at half of the fitted maximal effect; nearly all actives have a fitted effect of over 45% in size
Sm TGR block: inhibitors of Schistosoma mansoni thioredoxin glutathione reductase; Q962Y6; purified TGR, DTNB reduction, TNB absorbance 405 nm; Potency, µM (top dose mostly 114 µM), for inactives: at the top dose activity change, negative = inhibition, most hits filed as inhibitors; hit rate 3% among 360,000; AID 485364; further: potency means the concentration at half of the fitted maximal effect; nearly all actives have a fitted effect of over 60% in size
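Kinetic colorimetric format: TGR-catalysed, NADPH-driven DTNB reduction monitored via TNB absorbance. Enzyme dispensed at 20 nM; compound exposure 15 min at room temperature before reaction start.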
FBPA Giardia inh: Giardia lamblia aldolase inhibition; purified Giardia FBPA; AID 2451; Potency, µM (titrated, usually from 59.6 µM), without a hit: top-dose activity, negative = inhibition, most hits filed as inhibitors; hit rate 0.71% among 290,000; further: potency means the concentration at half of the fitted maximal effect; nearly all actives have a fitted effect of over 55% in size
Target sequence (A8B2U2 whole entry, looked up): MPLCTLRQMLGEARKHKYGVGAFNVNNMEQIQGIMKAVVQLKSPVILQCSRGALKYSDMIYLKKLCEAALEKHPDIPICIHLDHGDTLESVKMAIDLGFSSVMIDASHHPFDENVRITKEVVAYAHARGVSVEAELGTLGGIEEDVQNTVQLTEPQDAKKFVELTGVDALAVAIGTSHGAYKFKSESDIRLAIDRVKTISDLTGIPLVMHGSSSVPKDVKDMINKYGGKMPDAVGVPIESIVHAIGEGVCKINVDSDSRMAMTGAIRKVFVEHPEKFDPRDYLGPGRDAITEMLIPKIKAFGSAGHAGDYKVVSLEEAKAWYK
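Giardia FBPA (40 nM reagent) was preincubated 10 min at RT with compound (up to 57.5 uM final), then substrate plus GAPDH/TPI/NAD/arsenate coupling system with diaphorase/resazurin was added; resorufin fluorescence (525/598 nm) was read after 20 min.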
RE007 growth inh: less growth of the S. pombe RE007 Vpr strain; S. pombe RE007 Vpr strain, BacTiter-Glo ATP luminescence, 24 h; hit rate 0.21% among 360,000; Potency, µM (doses to about 92.2 µM), for inactives: at the top dose activity change, negative = less growth, most hits filed as inhibitors; active means well fitted falling curve with a large enough effect; inconclusive means small, poorly fitted or top-dose-only effect; inactive means no such curve, though single readings can be large or run the other way; further: potency means the concentration at half of the fitted maximal effect; nearly all actives have a fitted effect of over 50% in size
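Fission yeast strain RE007, carrying one chromosomally integrated HIV-1 vpr copy, was seeded at OD 0.01 in PMG+AL medium with 23 nL pinned compound. After 24 h at 30 °C and 99% humidity, viability was read by BacTiter-Glo luminescence.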
Numbers without * were called inactive; u = inconclusive; x = no result shown; + = active, no number; [ ] = remark or other dose. Unless noted, the call rests on the fitted dose curve; in most records, active means well fitted curve in the direction sought with a large enough effect; inconclusive means small, poorly fitted or top-dose-only effect, or another doubt; inactive means no such curve, though single readings can be large; an effect the other way counts as inactive or inconclusive. On the % scale 0 is the no-effect control and ±100 the full control effect.

SMILES	Tb PYK inh	HCMV antiviral	FMDV antiviral	Sm TGR block	FBPA Giardia inh	RE007 growth inh
CC1=C(C(=O)OC2CCCC2)C(c2ccc(F)cc2F)CC(=O)N1 (stereo not given)	0%	u	-5%	0%	x	x
S=c1[nH]nc(COc2ccccc2)n1/N=C/c1ccncc1	-27%	-4	-15%	1%	1%	-2%
COCCn1c(C)cc(O)c(C(c2ccccc2OC)N2CCN(c3ccccc3)CC2)c1=O (stereo not given)	1%	10	-30%	3.5µM*	x	x
CS(=O)(=O)c1ncc(Cl)c(C(=O)Nc2ccc(N3CCOCC3)cc2)n1	-4%	x	x	16µM*	-23%	-16%
O=C1CC(N2CCSCC2)C(=O)N1c1ccc(Br)cc1 (stereo not given)	-5%	-37	21%	u	2%	u
O=C(NCc1ccco1)C(c1cccs1)N(Cc1ccccc1)C(=O)Cn1nnc2ccccc21 (stereo not given)	-5%	-62*	-2%	-16%	10%	1%
CCCOC(=O)c1cc(-c2ccc(/C=C3/C(=O)N(C)C(=O)C(C#N)=C3C)o2)ccc1Cl	-18%	x	12%	x	x	2%
CCOc1ccc(C(=O)Nc2ccc3nc(N(CC)CC)cc(C)c3c2)cc1	5%	-86*	32µM*	4%	x	x
Cc1ccc2c(c1)sc(-c1ccc(N(C)C)cc1)[n+]2C	-5%	-96*	u	-1%	-16%	x
C[C@@H]1OC(Oc2ccccc2-c2cc(=O)c3c(O)cc(O)c([C@@H]4O[C@H](CO)[C@@H](O)[C@H](O)[C@H]4O)c3o2)[C@H](O)[C@H](O)[C@H]1O (stereo not given in full)	x	x	x	x	0%	x
Cc1cccc(NC(=S)NCC23C=CC(O2)C2C(=O)N(c4ccc(Cl)cc4)C(=O)C23)c1 (stereo not given)	-23%	-25	-19%	3.2µM*	-3%	3.5µM*
COc1ccc(N2C(=O)CC(NNC(=O)c3cc(C)oc3C)C2=O)cc1 (stereo not given)	-3%	-31	-10%	-32%	0%	-3%
CC(=O)Nc1ccc(Nc2ccc(S(=O)(=O)C(F)(F)F)cc2[N+](=O)[O-])cc1	-4%	-97*	0%	4%	0%	-2%
O=C(COC(=O)c1ccc([N+](=O)[O-])s1)Nc1ccc(F)cc1	6%	11	-16%	14µM*	x	u
O=C(COc1ccccc1F)NNC(=O)Cn1c(=O)cnc2ccccc21	-8%	0	-1%	1%	x	4%
OCCN1CCN(c2nc(NCc3ccco3)c3ccccc3n2)CC1	-7%	-33	20%	-17%	1%	-12%
Cc1ccc(NC(=O)Cn2c3ccc(F)cc3c3nc4n(c(=O)c32)CCS4)cc1F	-20%	-72*	-16%	11%	-2%	4%
Cc1ccc(C(=O)/C=C/c2ccccc2)o1	-9%	9	u	2%	-6%	u
Cc1cc(-c2ccccc2)n2nc(-c3cccc(Br)c3)cc2n1	2%	-30	-16%	2%	x	x
COc1cc(C(=O)NC(=S)Nc2ccc3[nH]c(=O)[nH]c3c2)cc(OC)c1OC	-5%	0	-10%	1%	-16%	-9%
O=C(c1cc(-c2ccc(O)cc2)on1)N1CCN(c2ccc(F)cc2)CC1	-4%	-63*	-30%	-18%	-3%	6%
CCOC(=O)C1=C(c2ccc(OC)cc2)OC(N)=C(C#N)C1c1cccnc1 (stereo not given)	1%	-5	-19%	11µM*	-1%	2%
NCCC[C@@H](CC(=O)N[C@@H]1CCCC[C@H]1C(=O)N[C@H](CC(=O)N[C@@H](CCC(=O)O)CC(=O)O)Cc1c[nH]c2ccccc12)NC(=O)C[C@H](CO)NC(=O)[C@@H]1CCCC[C@H]1N	x	x	x	x	-21%	x
O=C1NC2=C(CCc3ccccc32)C(c2ccc(Br)cc2)N1 (stereo not given)	-11%	-20	u	50µM*	u	6%
COCCn1c(C)cc(O)c(C(c2ccccc2F)N2CCN(c3ccccc3)CC2)c1=O (stereo not given)	9%	-11	-23%	4.5µM*	x	x
SMILES	Tb PYK inh	HCMV antiviral	FMDV antiviral	Sm TGR block	FBPA Giardia inh	RE007 growth inh
Cc1ccc(Cn2c(C)c3cnn(CC(=O)N4CCN(c5ccc(F)cc5)CC4)c(=O)c3c2C)cc1	-2%	u	u	17%	x	x
O=C(Nc1ccccn1)c1ccc(Cl)c(S(=O)(=O)N2CCc3ccccc32)c1	-7%	-93*	25µM*	-13%	x	-13%
CCOc1cc(Br)c(C2C(C(=O)OC)=C(C)NC3=C2C(=O)c2ccccc23)cc1OCC (stereo not given)	0%	-29	-25%	22µM*	x	x
C/C=C\C=C\C(=O)N1CC2(CC(c3cccc(NC(=O)CC(c4ccccc4)c4ccccc4)c3)=NO2)C[C@H]1C(N)=O (stereo not given in full)	-16%	x	-24%	7.1µM*	-10%	0%
CCN1C(=O)c2ccccc2Sc2ccc(NC(=O)c3ccc(C)c(F)c3)cc21	-4%	-39	u	5%	x	x
O=C(COc1ccccc1F)OCc1cc(=O)n2nc(-c3cccs3)sc2n1	0%	27	0%	-7%	x	x
C=CCn1c(C(C)NC(=O)CCC)nc2ccccc21 (stereo not given)	-5%	-62*	x	0%	4%	5%
COc1ccc(-n2nnnc2S(=O)(=O)CC(=O)N2CCCCC2)cc1	-4%	x	20µM*	10µM*	5%	-2%
CCN(CC)c1cc(C)c2cc(NC(=O)c3ccccc3F)ccc2n1	3%	-80*	-9%	-8%	6%	-6%
Clc1cccc(CSc2ccc(-c3ccco3)nn2)c1	-11%	45	21%	7.1µM*	-1%	-25%
Cc1cc2c(cc1S(=O)(=O)C(C)CC(=O)NC1CCC(C)CC1)OCC(=O)N2 (stereo not given)	1%	3	3%	-3%	x	x
CCCN(C(=O)c1sc2nc3n(c(=O)c2c1C)CCCC3)c1ccccc1C	-1%	-102*	-23%	-15%	x	x
CC1CCCN(c2nc3c(c(=O)[nH]c(=O)n3C)n2Cc2ccccc2Cl)C1 (stereo not given)	2%	-82*	-22%	-14%	4%	4%
CCCCCCOC(=O)c1ccccc1NC(=O)/C=C/C(=O)O	4%	22	u	45µM*	9%	u
Nc1nsc2ccccc12	6%	-72*	x	-1%	-2%	u
S=c1[nH]nc(-c2cc(-c3ccco3)[nH]n2)n1-c1ccccc1Cl	u	22	-5%	40µM*	u	16%
CCCCC12CN3CC(C)(CN(C1)C3c1c[nH]c3ccccc13)C2=O (stereo not given)	-1%	13	-15%	-1%	x	x
Cc1csc(NC(=O)/C=C/c2ccc(C)o2)n1	-2%	37	2%	20µM*	-15%	-20%
